Measurements as given in PubChem BioAssay AID686978 (National Center for Advancing Translational Sciences (NCATS), 2013).
In all, about 420,000 compounds went through this assay and about 64,000 (15%) were called active. About 27% were inconclusive and are not listed. Calls come from the whole dose curve; as a rule, active = well fitted inhibition curve with a large enough effect; inconclusive = small, poorly fitted or top-dose-only effect; inactive = flat fitted curve, though single readings scatter. Only a sample is shown. A call without a number means that no potency is given here.

Test: qHTS for Inhibitors of human tyrosyl-DNA phosphodiesterase 1 (TDP1): qHTS in cells in absence of CPT; note: nearly all actives have a fitted effect of over 55% in size
Settings: DT40 Tdp1-/- hTDP1 cells, no CPT, ATP luminescence, 48 h; activity change, negative = growth inhibition: at 46.2 µM (top of the series)
How it was run: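 DT40 Tdp1-/-;hTDP1 cells, no CPT (DMSO vehicle only), 400 cells/well; compounds pin-transferred; ≥48 hr, 37 °C; CellTiter-Glo 30 min RT dark, luminescence read.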
Potency is the fitted concentration of half-maximal effect.

SMILES	Potency
O=C1c2cccc(OCC(=O)N3N=C(c4cccs4)CC3c3ccc(F)cc3)c2CCN1Cc1ccccc1 (stereo unspecified)	9.2 µM (active)
CCN(CCCNC(=O)c1c(C)oc2ncn(CC(C)C)c(=O)c12)Cc1ccccc1	inactive
COc1cccc(Cn2c(SCc3ccc(C(=O)N4CCCCC4)cc3)nc3ccncc32)c1	20.6 µM (active)
NC(Cc1ccccc1)c1csc(Nc2cc(Oc3ccccc3)ncn2)n1 (stereo unspecified)	16.4 µM (active)
CCc1nnc(NC(=O)c2ccc(S(=O)(=O)NC3CCCCC3)cc2)s1	inactive
O=C(CCSc1ccccc1)N1CCN(c2ccccc2F)CC1	inactive
CCOC(=O)N1CCC(=NNC(N)=O)CC1	inactive
Cc1cccc(S(=O)(=O)N(C)C[C@H]2OCc3cnnn3CCCC(=O)N([C@@H](C)CO)C[C@H]2C)c1	inactive
Cc1cc(N/N=C\c2ccc(Br)cc2)nc(-n2nc(C)cc2C)n1	2.91 µM (active)
COc1ccc(S(=O)(=O)NCC(c2ccco2)N2CCOCC2)cc1 (stereo unspecified)	inactive
Cc1ccc(C)c(NC(=O)c2ccc3nccnc3c2)c1	inactive
COc1cccc(NC(=O)CSc2nnc(Cc3ccc(OC)c(OC)c3)o2)c1	inactive
CSCCC(NC(=O)C1CCC(C)CC1)C(=O)NCc1ccco1 (stereo unspecified)	inactive
CC(C)(C)c1csc(NC2=NS(=O)(=O)c3ccccc32)n1	inactive
COc1ccc(-c2noc(COc3ccc(Cl)c(C)c3)n2)cc1	inactive
Cc1cccc(C)c1N1C(=O)CN(Cc2ccccc2)C1=S	inactive
COCC(=O)Nc1cc(C(=O)N2CCCC(c3ccccc3)CC2)c2c(c1)nc(-c1ccncc1)n2C (stereo unspecified)	inactive
O=S(=O)(c1cnccc1N1CCN(/N=C/c2ccc(Br)cc2)CC1)N1CCCCC1	18.4 µM (active)
O=C1COc2c1ccc(O)c2O	inactive
COc1ccc(NC(=O)C(c2ccncc2)n2c(=O)c(-c3cc4ccccc4[nH]3)nc3ccccc32)cc1 (stereo unspecified)	18.4 µM (active)
COc1cccc(COC(=O)C2CCN(S(=O)(=O)c3ccc(Cl)cc3)CC2)c1OC	inactive
COC(=O)c1ccccc1NC(=O)CSc1nnnn1C	inactive
Cc1ccc(NC2=NC(c3ccccc3)n3c(nc(C)cc3=O)N2)cc1 (stereo unspecified)	inactive
C=CCn1c(COc2cccc3cccnc23)nnc1SCC(=O)OC	inactive
COC(=O)[C@@H](Cc1ccccc1)NC(=O)NCCc1ccccc1	inactive
NC(=O)C1CCN(C2OC(=O)c3ccccc32)CC1 (stereo unspecified)	inactive

SMILES	Potency
Cc1ccc(-n2ccc(=O)c(C(=O)O)n2)cc1	inactive
CC(N)=NCc1cccc(CN)c1	inactive
Cc1ccc2nc(C)c3c(c2c1)N(c1ccccc1)CC3	13 µM (active)
COCCNC(=S)N(CCc1c(C)[nH]c2ccc(C)cc12)Cc1cccnc1	inactive
CN(C(=O)CSc1nnc(N)s1)c1c(N)n(Cc2ccccc2)c(=O)[nH]c1=O	inactive
CCCCn1nnnc1C(c1cccc(OC)c1OC)N1CCN(C/C=C/c2ccccc2)CC1 (stereo unspecified)	20.6 µM (active)
Cc1cc(C(=O)COc2ccc(Br)cc2F)c(C)n1C1CC1	3.26 µM (active)
Cc1nn(CC(=O)Nc2ccc(F)cc2)c(=O)c2ccccc12	inactive
O=C(O)COc1nsnc1N1CCOCC1	inactive
CC(C)(CNC(=O)c1cc(=O)[nH]c2ccccc12)N1CCOCC1	inactive
Cc1cc2nnc(SCC(=O)N3CCN(c4ccccc4)CC3)n2c(N)n1	inactive
O=C(CN1CCN(C2CCCCC2)CC1)Nc1ccccc1N1CCCCC1	22.4 µM (active)
COc1cc(OC)cc(-c2nc(=S)n3ccsc3n2)c1	inactive
COc1ccc(OC)c(C(c2nnnn2C(C)(C)C)N2CCc3ccccc3C2)c1 (stereo unspecified)	13 µM (active)
O=C(CN1CCN(c2ccccc2)CC1)Nc1ccc(F)cc1	inactive
COc1ccc(OC)c2c(N)c(C#N)c(C(F)(F)C(F)(F)F)nc12	inactive
O=C1CCC[C@@H]2CC(N3CCCCC3)C[C@@H]3CCN1[C@H]23 (stereo partly specified)	inactive
COc1ccc(C(=O)c2c(C)oc3cc([N+](=O)[O-])c(O)c([N+](=O)[O-])c23)cc1	inactive
CC1C(c2ccccc2)=[N+]([O-])C2(CCCC2)N1O (stereo unspecified)	inactive
Cc1cc2cc3n(c2nn1)N=C(Cl)CC3	11.6 µM (active)
O=C(NN=Cc1ccc([N+](=O)[O-])cc1)C1CC1	inactive
COc1ccc2oc(=O)cc(CN3CCOCC3)c2c1	inactive
CCOC(=O)C1CCN(S(=O)(=O)c2c(C)noc2C)CC1	inactive
Cc1cc(S(=O)(=O)N2CCOCC2)ccc1OCC(=O)Nc1cccc(C(F)(F)F)c1	inactive
COc1cc(N/C=C2\CC(=O)NC(C)=C2C#N)cc(OC)c1OC	25.9 µM (active)
CCCc1cc(=O)[nH]c(SCc2ccc(C#N)cc2)n1	inactive

SMILES	Potency
O=C(CSc1nc2ccccc2[nH]1)N/N=C/C=C\c1ccccc1[N+](=O)[O-]	20.6 µM (active)
CCCCCN(C(=O)NC(=O)Nc1cccc(C)c1C)S(C)(=O)=O	inactive
COC(C[C@@H]1O[C@@H]1C(=O)[C@H](C)OCc1ccccc1)OC	inactive
O=C(CSc1cccc[n+]1[O-])c1ccc(Cl)cc1	5.17 µM (active)
S=C(Nc1ccc(Br)cc1Cl)N1CCC2(CC1)OCCO2	inactive
NNC(=O)c1ccc(Cl)cc1Cl	inactive
COc1ccc(C)cc1NC(=O)NCCCCc1ccccc1	inactive
O=C(NC1(C(F)(F)F)NC(=O)N(C2CCCCC2)C1=O)c1ccco1 (stereo unspecified)	inactive
Cc1nnc(SCC(=O)NC(=O)NC2CCCC2)n1N	inactive
CCOC(=O)c1ccccc1NC(=O)CSc1nc2c(sc(=S)n2CC)c(=O)[nH]1	inactive
CC(C(=O)O)n1cnc2sc3c(c2c1=O)CCCC3 (stereo unspecified)	inactive
Cc1ccc2c(C)c(C(=O)N3CCC(N4CCC(C(=O)NC5CC5)CC4)CC3)oc2c1	inactive
CCn1cc(/C=C(\NC(=O)c2cc(OC)c(OC)c(OC)c2)C(=O)N2CCN(C)CC2)c2ccccc21	inactive
COC(=O)CN1C(=O)[C@H]2[C@@H](/C=C/c3ccccc3)N3C(=O)CN(Cc4ccccc4)C(=O)[C@@]3(Cc3ccccc3)[C@H]2C1=O	inactive
Cc1cc[n+](C2CCCCC2)cc1	15.8 µM (active)
O=C(CSc1n[nH]c(-c2ccccc2)n1)N1CCCCC1	inactive
COc1ccc(-c2[nH]ncc2CN(C)Cc2c(C)n[nH]c2C)c(OC)c1	inactive
Cc1ccc(NC(=O)CN2C(=O)NC(C)(c3ccc(Cl)cc3)C2=O)c(Br)c1 (stereo unspecified)	inactive
CCOC(=O)c1c(NC(=O)C2(C)Cc3ccccc3C(=O)O2)sc2c1CCCC2 (stereo unspecified)	16.4 µM (active)
Clc1ccc(-c2nnc(SCc3nc4ccccc4s3)o2)cc1	inactive
O=C(CN1CCCCC1)Nc1ccccc1Cl	inactive
O=C(Nc1cccc(Cl)c1)c1cc(S(=O)(=O)N2CCCCC2)c[nH]1	inactive
Cc1ccc(C2=C/C(=C\c3cccnc3)C(=O)O2)cc1	inactive
CN(C(=O)CN1C(=O)NC(C)(CCc2ccccc2)C1=O)c1ccccc1 (stereo unspecified)	inactive
COc1ccc(C(=O)Nc2ccc(C(=O)NCC3CCCO3)cc2)c(OC)c1OC (stereo unspecified)	inactive
CCCNC(=O)C(CC)n1nc(CC)n2c(cc3oc(C)cc32)c1=O (stereo unspecified)	20.6 µM (active)

SMILES	Potency
Cc1ccc(C(=O)OCC(=O)NCc2ccc3c(c2)OCO3)s1	inactive
CCOc1ccc(NC(=O)N(CC(C)C)CC(C)C)cc1	inactive
Cc1ccc(CN2C(=O)N/C(=C/c3cc(C)n(-c4ccccn4)c3C)C2=O)cc1	23.1 µM (active)
O=C(NCc1ccc(F)cc1F)[C@@H]1CCCN1C(=O)[C@@H]1CCCN1C(=O)c1cccc(Cl)c1	inactive
CSc1sc(C(=O)NC(=O)NCc2cccnc2)c(C)c1-c1ccon1	inactive
CC1CC(C)(C)CC2(C1)NC(=O)N(CC(=O)Nc1nccs1)C2=O (stereo unspecified)	inactive
Cc1cnc(NC(=O)c2ccc(Cl)nc2)s1	inactive
COC(=O)c1ccc(Sc2ccc(F)cc2)c(N)c1	inactive
O=C(NC(C(=O)NCCN1CCOCC1)C12CC3CC(CC(C3)C1)C2)C1CCCCC1 (stereo unspecified)	inactive
Cc1ccc2c(c1)N(CC(=O)N1CCCC(C)C1)C(=O)CO2 (stereo unspecified)	inactive
CCOC(=O)c1cc(-c2nnc(-c3cc(OC)c(OC)c(OC)c3)o2)c(C)nc1C	16.4 µM (active)
O=C(NCCc1ccccc1)c1c[nH]c2ccc(F)cc2c1=O	inactive
O=C(O)C1OC(C(=O)O)C2C1C(F)(F)C2(F)F (stereo unspecified)	inactive
CCc1c(SCCC(=O)O)nc2ccccc2c1C	inactive
CCOc1ccc(-n2cnc3c(=O)[nH]c(N)nc32)cc1	inactive
CC1C(=O)Nc2ccccc2N1C(=O)c1ccc(F)cc1F (stereo unspecified)	inactive
COc1ccc(-n2c(Cc3cccn3C)nnc2SCC(=O)Nc2cc(C)cc(C)c2)cc1	inactive
O=C(/C=C/c1ccccc1[N+](=O)[O-])OC1CCCCC1=O (stereo unspecified)	inactive
O=C(COc1ccc(Cl)cc1)NCc1nnc(SCC(=O)NCC2CCCO2)o1 (stereo unspecified)	inactive
CCOc1ccc(CNC(=O)Cn2cc3c(n2)-c2c(oc(C(=O)N4CCCC4)c2C)CC3)cc1	20.6 µM (active)
O=C(c1ccco1)N1CCN(C(=O)C2CC(c3ccc(F)cc3)=NO2)CC1 (stereo unspecified)	inactive
Cc1ccc(S(=O)(=O)NCCC(=O)NNC(=O)C2COc3ccccc3O2)cc1 (stereo unspecified)	inactive
COc1ccc(C(=O)NCC2CCCO2)cc1S(=O)(=O)NCc1ccc(Cl)cc1 (stereo unspecified)	inactive
